# Laboratory results: PubChem BioAssay
# Unmarked numbers belong to inactive results. No rule for the calls is given here.
# System: Botulinum neurotoxin type F light chain protease (Clostridium botulinum)
# Experiment: Clostridium botulinum type F light chain protease inhibitors, microsphere substrate cleavage, validation (AID 588459)
# Conditions: multiplex microsphere protease substrate cleavage assay, flow cytometry; at 10 µM; stronger effect = higher value
row,SMILES,inhibition
1,COc1cccc(OC)c1C(=O)Nc1nc2ccc([N+](=O)[O-])cc2s1,7.7%
2,CCCCC[C@H](O)/C=C/C1=C(CCCCCCC(=O)O)C(=O)CC1,-0.6%
3,CO[C@@H]1O[C@@H]2COC(c3ccccc3)O[C@@H]2[C@@H](OC)[C@@H]1O (stereo not given in full),1.6%
4,O=C(NCCC(c1ccccc1)c1ccco1)c1cccs1 (stereo not given),3.1%
5,CC(C)(C)C(=O)NC(=S)Nc1sc2c(c1C(N)=O)CCC2,0.8%
6,CC(=O)CCc1oc2ccccc2c1-c1ccccc1,-0.7%
7,NS(=O)(=O)c1cc2c(cc1Cl)NCNS2(=O)=O,-3.8%
8,COC(=O)C1=C(C)NC(C)=C(C(=O)OC)C1c1ccccc1[N+](=O)[O-],5.8%
9,CCN(CC)Cc1c[nH]c2c(C(=O)OC)cccc12,-0.7%
10,COc1ccc(Cc2noc(CN(C)CCN3CCc4ccccc4C3)n2)cc1OC,-1.9%
11,CN1[C@@H](CC(=O)c2ccccc2)CCC[C@H]1C[C@H](O)c1ccccc1,3.2%
12,O=C(COc1ccc(F)cc1)OCCN1CCOCC1,1.8%
13,COc1ccc(C2c3c(n[nH]c3C)CC(C)(O)C2C(C)=O)cc1OC (stereo not given),4%
14,c1ccc(CC2=NCCN2)cc1,1.9%
15,C[N+]12CCC(CC1)C(OC(=O)C(O)(c1ccccc1)c1ccccc1)C2 (stereo not given),1%
16,CN1CC2CCCC3(C1)C(=O)NC1(CCCCC1)N=C23 (stereo not given),2.2%
17,CN(C)C(=O)C12CCC(C)(c3nc4ccccc4nc31)C2(C)C (stereo not given),-1.3%
18,c1ccc(SSc2ccccc2)cc1,0.3%
19,COCc1cc(=O)[nH]c(/N=C(\N)Nc2ccc(Oc3ccccc3)cc2)n1,3.4%
20,CCNC(=S)N1CCN(CCN2C(=O)c3cccc4cccc(c34)C2=O)CC1,5.8%

row,SMILES,inhibition
1,O=C(O)COc1ccc2occ(C(=O)c3ccccc3)c2c1,-1.3%
2,O=c1[nH]c(=O)n([C@H]2C[C@H](O)[C@@H](CO)O2)cc1F,1.7%
3,O=C(/C=C/c1ccc(F)cc1)N1CC[C@@]2(O)CCCC[C@H]2C1,-2.9%
4,O=C(c1cccc2ccccc12)C1CCCN(C(=O)CCN2CCCO2)C1 (stereo not given),1.2%
5,CC1(C)C(=O)OC(c2cccs2)C2(CCCCC2)C1=O (stereo not given),-2.1%
6,CN(Cc1c(C(=O)N(C)Cc2ccccc2)nc2ccccn12)CC1Cc2ccccc2O1 (stereo not given),4.4%
7,CC(C)COCC(CN(Cc1ccccc1)c1ccccc1)N1CCCC1 (stereo not given),1.2%
8,CCC(=O)Oc1ccc(C(=O)Nc2ccc([N+](=O)[O-])cc2)cc1,2.3%
9,N=c1ccn(CC(=O)NC(N)=O)c2ccccc12,3.3%
10,COC(=O)C1=C(C)NC(C)=C(C(=O)OCCN(C)Cc2ccccc2)C1c1cccc([N+](=O)[O-])c1 (stereo not given),-2.1%
11,CCOC(=O)C1NN=C(C(=O)c2ccccc2)C1c1ccc(Cl)cc1 (stereo not given),3%
12,COC(=O)CSc1nc2ccc(N)cc2s1,2.6%
13,CC(C)(C)n1c(=O)[nH]c2c(c1=O)CCC2,1.8%
14,CNCCCN1c2ccccc2CCc2ccccc21,-0.9%
15,Cc1ccc(S(=O)(=O)N[C@@H](Cc2ccccc2)C(=O)CCl)cc1,-3.3%
16,COc1ccc(-c2cc(=O)oc3c(C)c(O)c(CN(C)C)cc23)cc1,11.3%
17,N#C/C(=C\c1ccc(O)c(O)c1)C(=O)NCCCc1ccccc1,1.8%
18,Cc1ccc(P(=O)(CSC(=N)N)c2ccc(C)cc2)cc1,-1.3%
19,CCc1cc2c(=O)c(-c3nc4ccccc4n3C)coc2c(CN2CCN(C)CC2)c1O,-0.9%
20,Cn1nnnc1SCC1=C(C(=O)O)N2C(=O)[C@@H](NC(=O)[C@H](O)c3ccccc3)[C@H]2SC1,1%

# Biological target: Botulinum neurotoxin type A (Clostridium botulinum) (UniProt P0DPI0)
# Experiment: BoNT/A light chain protease inhibitors, biochemical, multiplex microsphere flow cytometry, validation set (AID 588460)
# Conditions: at 10 µM, stronger effect = higher value
# Chain of Botulinum neurotoxin type A (Clostridium botulinum) (P0DPI0 whole entry, looked up): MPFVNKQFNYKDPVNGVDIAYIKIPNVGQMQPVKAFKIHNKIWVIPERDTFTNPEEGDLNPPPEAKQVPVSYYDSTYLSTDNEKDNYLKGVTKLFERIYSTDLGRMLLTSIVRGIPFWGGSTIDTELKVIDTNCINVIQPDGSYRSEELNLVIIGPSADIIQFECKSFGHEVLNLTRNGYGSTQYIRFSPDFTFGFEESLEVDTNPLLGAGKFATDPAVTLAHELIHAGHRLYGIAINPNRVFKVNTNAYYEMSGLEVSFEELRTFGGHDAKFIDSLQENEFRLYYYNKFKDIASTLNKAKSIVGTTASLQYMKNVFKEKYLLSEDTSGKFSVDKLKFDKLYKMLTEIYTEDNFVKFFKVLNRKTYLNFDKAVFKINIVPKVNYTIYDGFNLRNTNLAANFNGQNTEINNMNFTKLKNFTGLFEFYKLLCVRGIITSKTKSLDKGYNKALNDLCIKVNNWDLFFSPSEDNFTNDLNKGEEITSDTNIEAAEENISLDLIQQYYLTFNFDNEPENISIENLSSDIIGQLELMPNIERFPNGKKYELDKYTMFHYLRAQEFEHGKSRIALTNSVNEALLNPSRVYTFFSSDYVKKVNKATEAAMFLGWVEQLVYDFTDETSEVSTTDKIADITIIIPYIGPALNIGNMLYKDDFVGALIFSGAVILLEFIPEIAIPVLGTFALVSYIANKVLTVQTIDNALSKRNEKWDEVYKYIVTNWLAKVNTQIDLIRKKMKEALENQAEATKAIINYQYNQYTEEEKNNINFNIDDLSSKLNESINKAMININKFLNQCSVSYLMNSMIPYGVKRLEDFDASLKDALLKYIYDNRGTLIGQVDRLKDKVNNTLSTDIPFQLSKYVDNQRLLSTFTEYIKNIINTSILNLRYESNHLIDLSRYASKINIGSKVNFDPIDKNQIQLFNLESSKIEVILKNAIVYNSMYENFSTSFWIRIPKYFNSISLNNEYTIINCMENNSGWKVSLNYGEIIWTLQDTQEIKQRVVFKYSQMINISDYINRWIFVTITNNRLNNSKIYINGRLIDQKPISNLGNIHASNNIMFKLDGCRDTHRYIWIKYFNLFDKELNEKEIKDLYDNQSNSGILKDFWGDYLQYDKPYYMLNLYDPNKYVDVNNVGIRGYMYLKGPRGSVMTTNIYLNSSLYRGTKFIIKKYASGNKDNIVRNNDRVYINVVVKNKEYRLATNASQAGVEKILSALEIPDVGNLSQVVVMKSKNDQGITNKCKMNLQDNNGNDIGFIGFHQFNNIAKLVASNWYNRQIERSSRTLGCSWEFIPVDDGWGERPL
row,SMILES,inhibition
1,COc1cccc(OC)c1C(=O)Nc1nc2ccc([N+](=O)[O-])cc2s1,3.3%
2,CCCCC[C@H](O)/C=C/C1=C(CCCCCCC(=O)O)C(=O)CC1,-0.5%
3,CO[C@@H]1O[C@@H]2COC(c3ccccc3)O[C@@H]2[C@@H](OC)[C@@H]1O (stereo not given in full),-0.6%
4,O=C(NCCC(c1ccccc1)c1ccco1)c1cccs1 (stereo not given),-2.7%
5,CC(C)(C)C(=O)NC(=S)Nc1sc2c(c1C(N)=O)CCC2,0.4%
6,CC(=O)CCc1oc2ccccc2c1-c1ccccc1,-1.4%
7,NS(=O)(=O)c1cc2c(cc1Cl)NCNS2(=O)=O,-2.4%
8,COC(=O)C1=C(C)NC(C)=C(C(=O)OC)C1c1ccccc1[N+](=O)[O-],2.2%
9,CCN(CC)Cc1c[nH]c2c(C(=O)OC)cccc12,0.3%
10,COc1ccc(Cc2noc(CN(C)CCN3CCc4ccccc4C3)n2)cc1OC,-0.3%
11,CN1[C@@H](CC(=O)c2ccccc2)CCC[C@H]1C[C@H](O)c1ccccc1,-1%
12,O=C(COc1ccc(F)cc1)OCCN1CCOCC1,-1%
13,COc1ccc(C2c3c(n[nH]c3C)CC(C)(O)C2C(C)=O)cc1OC (stereo not given),0.1%
14,c1ccc(CC2=NCCN2)cc1,-1.4%
15,C[N+]12CCC(CC1)C(OC(=O)C(O)(c1ccccc1)c1ccccc1)C2 (stereo not given),0.1%
16,CN1CC2CCCC3(C1)C(=O)NC1(CCCCC1)N=C23 (stereo not given),-0.6%
17,CN(C)C(=O)C12CCC(C)(c3nc4ccccc4nc31)C2(C)C (stereo not given),-1.5%
18,c1ccc(SSc2ccccc2)cc1,-1.5%
19,COCc1cc(=O)[nH]c(/N=C(\N)Nc2ccc(Oc3ccccc3)cc2)n1,0.1%
20,CCNC(=S)N1CCN(CCN2C(=O)c3cccc4cccc(c34)C2=O)CC1,3.7%

row,SMILES,inhibition
1,O=C(O)COc1ccc2occ(C(=O)c3ccccc3)c2c1,0.2%
2,O=c1[nH]c(=O)n([C@H]2C[C@H](O)[C@@H](CO)O2)cc1F,1.3%
3,O=C(/C=C/c1ccc(F)cc1)N1CC[C@@]2(O)CCCC[C@H]2C1,-2.2%
4,O=C(c1cccc2ccccc12)C1CCCN(C(=O)CCN2CCCO2)C1 (stereo not given),1.1%
5,CC1(C)C(=O)OC(c2cccs2)C2(CCCCC2)C1=O (stereo not given),-1.3%
6,CN(Cc1c(C(=O)N(C)Cc2ccccc2)nc2ccccn12)CC1Cc2ccccc2O1 (stereo not given),0.4%
7,CC(C)COCC(CN(Cc1ccccc1)c1ccccc1)N1CCCC1 (stereo not given),-1.8%
8,CCC(=O)Oc1ccc(C(=O)Nc2ccc([N+](=O)[O-])cc2)cc1,-0.2%
9,N=c1ccn(CC(=O)NC(N)=O)c2ccccc12,1.6%
10,COC(=O)C1=C(C)NC(C)=C(C(=O)OCCN(C)Cc2ccccc2)C1c1cccc([N+](=O)[O-])c1 (stereo not given),-0.8%
11,CCOC(=O)C1NN=C(C(=O)c2ccccc2)C1c1ccc(Cl)cc1 (stereo not given),1.4%
12,COC(=O)CSc1nc2ccc(N)cc2s1,-1%
13,CC(C)(C)n1c(=O)[nH]c2c(c1=O)CCC2,-0.4%
14,CNCCCN1c2ccccc2CCc2ccccc21,-0.6%
15,Cc1ccc(S(=O)(=O)N[C@@H](Cc2ccccc2)C(=O)CCl)cc1,1.2%
16,COc1ccc(-c2cc(=O)oc3c(C)c(O)c(CN(C)C)cc23)cc1,0.6%
17,N#C/C(=C\c1ccc(O)c(O)c1)C(=O)NCCCc1ccccc1,1.2%
18,Cc1ccc(P(=O)(CSC(=N)N)c2ccc(C)cc2)cc1,-0.5%
19,CCc1cc2c(=O)c(-c3nc4ccccc4n3C)coc2c(CN2CCN(C)CC2)c1O,0.3%
20,Cn1nnnc1SCC1=C(C(=O)O)N2C(=O)[C@@H](NC(=O)[C@H](O)c3ccccc3)[C@H]2SC1,0.9%
